The results in this text go back to PubChem BioAssay (NCATS).

Experiment [1] in a line: Cell Viability - Jurkat (AID 426;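 active means dose-dependent loss of cell ATP signal giving a full or clear fitted curve, ranked by lower potency value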; further: potency means the concentration at half of the fitted maximal effect). The settings on record: qHTS. The method, boiled down: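 Cytotoxicity was scored as loss of cellular ATP, measured by luciferase-based luminescence, in Jurkat clone E6-1 cells after 40 h compound treatment; tamoxifen and doxorubicin served as positive controls.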
In general terms: Quantitative high-throughput screening tests each substance at several concentrations.

A short description of experiment [2]: Cell Viability - Hek293 (AID 427;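 active means compounds whose dose-response curve shows a full or clear partial loss of cell viability, called from curve shape rather than a numeric limit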;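 further: potency means the concentration at half of the fitted maximal effect; cells exposed to compound for 40 hours at 37 °C before reading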). The note with it: qHTS. In a few lines: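 HEK293 cells in complete medium were exposed to compound for 40 hr at 37 °C, then cellular ATP was read by CellTiter-Glo luminescence. Data were normalized to DMSO (basal) and 100 uM tamoxifen (100% inhibition), and AC50 came from Hill fits.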
Experiment [3] is described as follows: Cell Viability - SK-N-SH (AID 435; calls by dose curve;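 further: potency means the concentration at half of the fitted maximal effect; compound exposure lasted 40 h at 37 °C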). The settings on record: SK-N-SH neuroblastoma cell viability qHTS. In a few lines: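 Cells seeded at 1500 per well and incubated 5 hr at 37 °C. Compound added, then 40 hr at 37 °C. CellTiter-Glo added, 20 min at room temperature, luminescence read.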
Experiment [4] is described as follows: Cellular Toxicity (caspase-3) Jurkat (AID 655).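 Further: cells exposed to compound for 16 h at 37 °C before reading.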 The note with it: Jurkat caspase-3 activation, luminescence; caspase-3 activation: at 92.2 µM (top of the series), DMSO = 0%, tamoxifen = 100%. The method, boiled down: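 Caspase 3/7 activation is scored as increased luminescence in Jurkat cells cultured with compound for 16 hours in complete medium. AC50 values come from Hill fits of qHTS concentration-response data normalized to DMSO and 100 uM tamoxifen controls.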

Experiment [5] is described as follows: Cell Viability - LYMP2-015 (AID 971).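 Further: 0% = DMSO only and full effect = 92 µM tetraoctylammonium bromide; nearly all actives have a fitted effect of over 55% in size.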 The settings on record: LYMP2-015 lymphoblastoid cell viability; series mostly up to 92.2 µM. In a few lines: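 AC50 values reflect Hill-model fits of ATP-based luminescence (CellTiter-Glo) from a human lymphoblastoid line, 2500 cells/well, treated 24 hr at 37 C.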
Experiment [6] in a line: Cell Viability - LYMP2-019 (AID 973).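 Further: cells exposed to compound for 24 h at 37 °C; 0% = DMSO alone and full effect = 92 µM tetraoctylammonium bromide; nearly all actives have a fitted effect of over 55% in size.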 The settings on record: LYMP2-019 lymphoblastoid cell line viability; series mostly up to 92.2 µM. In a few lines: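 AC50 values come from Hill-equation modelling of qHTS concentration-response curves, where viability is measured as luciferase-based ATP luminescence in the lymphoblastoid line after 24 hr compound exposure in complete culture medium.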

Experiment [7] can be described thus: Cell Viability - LYMP2-021 (AID 974).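 Further: compound exposure lasts 24 hours at 37 °C; on the % scale 0 is the no-effect control and ±100 the full control effect; nearly all actives have a fitted effect of over 55% in size.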 The note with it: LYMP2-021 lymphoblastoid cells viability; series mostly up to 92.2 µM. In a few lines:
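In qHTS format, compounds are tested against 2500 lymphoblastoid cells per well for 24 h; viable cell number is inferred from ATP-driven luciferase light, and Hill-equation fitting yields AC50 values.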

Experiment [8] in a line: Cell Viability - LYMP2-025 (AID 976).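 Further: cells exposed to compound for 24 h at 37 °C; plate controls were DMSO only for no effect and tetraoctylammonium bromide control for full effect.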 The note with it: LYMP2-025 lymphoblastoid cell viability; series mostly up to 92.2 µM. The method, boiled down:
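Luminescent ATP readout after 24 hr treatment of a human lymphoblastoid line (LYMP2-025, 2500 cells/well, 37 C). Reagent developed 30 min at room temperature; AC50 fitted with the Hill equation.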

A short description of experiment [9]: Cell Viability - LYMP2-006 (AID 978).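 Further: cells exposed to compound for 24 hours; on the % scale 0 is the no-effect control and ±100 the full control effect; nearly all actives have a fitted effect of over 60% in size.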 The note with it: LYMP2-006 lymphoblastoid cell viability, qHTS; series mostly up to 92.2 µM. In a few lines: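 Concentration-dependent loss of intracellular ATP in a human lymphoblastoid line after 24 hr treatment at 37 C was measured by CellTiter-Glo luminescence, with AC50 values obtained from standard Hill-equation modelling.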

Experiment [10] can be described thus: Cell Viability - LYMP2-007 (AID 979).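 Further: cells exposed to compound for 24 h before reading; 0% = DMSO only and the negative end = 92 µM tetraoctylammonium bromide; nearly all actives have a fitted effect of over 60% in size.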 The note with it: LYMP2-007 lymphoblastoid cell viability; series mostly up to 92.2 µM. The method, boiled down: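 Measured via luciferase-based ATP quantitation: lymphoblastoid cells, 24 hr compound exposure at 37 C, AC50 from Hill fits.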
Experiment [11] can be described thus: Cell Viability - LYMP2-008 (AID 980).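 Further: cells exposed to compound for 24 h at 37 °C; on the % scale 0 is the no-effect control and ±100 the full control effect; nearly all actives have a fitted effect of over 60% in size.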 The note with it: LYMP2-008 lymphoblastoid cell viability, qHTS; series mostly up to 92.2 µM. The method, boiled down: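 Measured: ATP-dependent luminescence, proportional to viable cell number, in human lymphoblastoid cells treated 24 hr with compound in complete culture medium. Values are AC50s from Hill-equation modelling of qHTS titrations.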

Experiment [12] can be described thus: Cell Viability - LYMP2-014 (AID 983).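 Further: cells exposed to compound for 24 h at 37 °C; plate controls were DMSO only for no effect and 92 µM tetraoctylammonium bromide for full effect; nearly all actives have a fitted effect of over 50% in size.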 The note with it: LYMP2-014 lymphoblastoid cells, viability qHTS; series mostly up to 92.2 µM. In a few lines: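 Quantitative HTS in lymphoblastoid cells: 24 hr compound exposure, then CellTiter-Glo ATP luminescence. Positive control was tetraoctylammonium bromide, 6.4pM to 92 uM.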
Experiment [13] can be described thus: Cell Viability - LYMP2-018 (AID 985).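 Further: plate controls were DMSO only for no effect and tetraoctylammonium bromide at 92 µM for full effect; nearly all actives have a fitted effect of over 50% in size.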 The settings on record: LYMP2-018 lymphoblastoid cells, viability (qHTS); series mostly up to 92.2 µM. The method, boiled down: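 In this qHTS viability assay, cells are treated for 24 hr and cellular ATP is quantified by luciferase-based luminescence, with tetraoctylammonium bromide as positive control.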
A short description of experiment [14]: Cell Viability - LYMP2-020 (AID 986).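 Further: cells exposed to compound for 24 h at 37 °C; plate controls were DMSO only for no effect and tetraoctylammonium bromide at 92 µM for full effect; nearly all actives have a fitted effect of over 55% in size.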 The settings on record: series mostly up to 92.2 µM. The method, boiled down: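 Cells at 2500 per well receive a 24 hr compound exposure at 37 C. Viability is measured as ATP-dependent luciferase luminescence, with AC50 modeled from qHTS concentration-response curves.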
A short description of experiment [15]: Cell Viability - LYMP1-002 - Assay at 40 hr (AID 994).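 Further: 0% = DMSO only and full inhibition = 92 µM tetraoctylammonium bromide; nearly all actives have a fitted effect of over 60% in size.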 The note with it: LYMP1-002 lymphoblastoid cell viability; series mostly up to 92.2 µM. In a few lines: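 Concentration-dependent ATP loss after 40 hr treatment at 37 C defined toxicity; AC50 values were obtained by fitting the standard Hill equation.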
The nature of experiment [16]: qHTS assay for small molecule antagonists of retinoid X receptor alpha signaling (AID 588546).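 Further: cells stimulated with 9-cis-retinoic acid as agonist; on the % scale 0 is the no-effect control and ±100 the full control effect.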 The note with it: HEK293T RXRa-UAS-bla, beta-lactamase ratio, antagonist mode; measured here: W530 green channel, cytotoxicity proxy. The method, boiled down: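 Beta-lactamase reporter inhibition, read as CCF4 fluorescence ratio (ex 405, em 460/530 nm) after 2 h at RT. HEK293T UAS-bla cells, 2500/well, were stimulated with 9-cis-RA at 500 or 100 nM final alongside test compound for 18 h at 37 C.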

Experiment [17] can be described thus: qHTS assay for small molecule agonists of the antioxidant response element (ARE) signaling pathway measured by Nrf2-dependant transcriptional activity - cell viability counter screen (AID 720653; active means well fitted curve in the direction sought with a large enough effect in the repeat runs; an effect the other way counts as inactive or inconclusive; further: on the % scale 0 is the no-effect control and ±100 the full control effect). The settings on record: ARE-bla HepG2 viability, CellTiter-Glo ATP luminescence, 16 h; stronger effect = lower value. In a few lines:
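ARE-bla HepG2 cells (2,000/well) rested 5 hrs at 37C/5% CO2, then exposed to compounds in DMSO for 16 hrs. Viability was read in the same wells as intracellular ATP by luminescence, 30 min at room temperature after reagent addition.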

The nature of experiment [18]: Cell Viability - LYMP2-004 (AID 966).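 Further: plate controls were DMSO only for no effect and tetraoctylammonium bromide control for full effect; nearly all actives have a fitted effect of over 65% in size.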 The note with it: LYMP2-004 lymphoblastoid cell viability, qHTS; series mostly up to 92.2 µM. The method, boiled down:
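Viable-cell number estimated from ATP luminescence (CellTiter-Glo) in 2500 human lymphoblastoid cells/well after 24 hr at 37 C with compound. AC50 fitted to the standard Hill equation.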

Experiment [19] deals with Voltage-gated inwardly rectifying potassium channel KCNH2 (Homo sapiens) (UniProt Q12809). The experiment in a line: qHTS Assay for Small Molecule Inhibitors of the Human hERG Channel Activity (AID 588834).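 Further: top concentration of the series differs between compounds; on the % scale 0 is the no-effect control and ±100 the full control effect; lower thallium flux fluorescence means stronger hERG block; nearly all actives have a fitted effect of over 50% in size.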 The note with it: U2OS BacMam hERG, FluxOR thallium flux fluorescence; series mostly up to 92.2 µM. The method, boiled down: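 Cells were infected with hERG-BacMam virus for 4 hrs at room temperature, grown overnight, then seeded at 2000/well. After dye loading and roughly 10 min compound treatment, thallium influx was triggered and fluorescence recorded.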

“And” between values parts separate entries of the source, which are not always exact repeats. Equal entries are not always repeated. Inconclusive results are not listed. The source made the active and inactive calls. Unless noted, the call rests on the fitted dose curve; in most records, active means well fitted curve in the direction sought with a large enough effect; inconclusive means small, poorly fitted or top-dose-only effect, or another doubt; inactive means no such curve, though single readings can be large; an effect the other way counts as inactive or inconclusive. Bounds are passed on as bounds.

Voltage-gated inwardly rectifying potassium channel KCNH2 (Homo sapiens), sequence (Q12809 whole entry, looked up): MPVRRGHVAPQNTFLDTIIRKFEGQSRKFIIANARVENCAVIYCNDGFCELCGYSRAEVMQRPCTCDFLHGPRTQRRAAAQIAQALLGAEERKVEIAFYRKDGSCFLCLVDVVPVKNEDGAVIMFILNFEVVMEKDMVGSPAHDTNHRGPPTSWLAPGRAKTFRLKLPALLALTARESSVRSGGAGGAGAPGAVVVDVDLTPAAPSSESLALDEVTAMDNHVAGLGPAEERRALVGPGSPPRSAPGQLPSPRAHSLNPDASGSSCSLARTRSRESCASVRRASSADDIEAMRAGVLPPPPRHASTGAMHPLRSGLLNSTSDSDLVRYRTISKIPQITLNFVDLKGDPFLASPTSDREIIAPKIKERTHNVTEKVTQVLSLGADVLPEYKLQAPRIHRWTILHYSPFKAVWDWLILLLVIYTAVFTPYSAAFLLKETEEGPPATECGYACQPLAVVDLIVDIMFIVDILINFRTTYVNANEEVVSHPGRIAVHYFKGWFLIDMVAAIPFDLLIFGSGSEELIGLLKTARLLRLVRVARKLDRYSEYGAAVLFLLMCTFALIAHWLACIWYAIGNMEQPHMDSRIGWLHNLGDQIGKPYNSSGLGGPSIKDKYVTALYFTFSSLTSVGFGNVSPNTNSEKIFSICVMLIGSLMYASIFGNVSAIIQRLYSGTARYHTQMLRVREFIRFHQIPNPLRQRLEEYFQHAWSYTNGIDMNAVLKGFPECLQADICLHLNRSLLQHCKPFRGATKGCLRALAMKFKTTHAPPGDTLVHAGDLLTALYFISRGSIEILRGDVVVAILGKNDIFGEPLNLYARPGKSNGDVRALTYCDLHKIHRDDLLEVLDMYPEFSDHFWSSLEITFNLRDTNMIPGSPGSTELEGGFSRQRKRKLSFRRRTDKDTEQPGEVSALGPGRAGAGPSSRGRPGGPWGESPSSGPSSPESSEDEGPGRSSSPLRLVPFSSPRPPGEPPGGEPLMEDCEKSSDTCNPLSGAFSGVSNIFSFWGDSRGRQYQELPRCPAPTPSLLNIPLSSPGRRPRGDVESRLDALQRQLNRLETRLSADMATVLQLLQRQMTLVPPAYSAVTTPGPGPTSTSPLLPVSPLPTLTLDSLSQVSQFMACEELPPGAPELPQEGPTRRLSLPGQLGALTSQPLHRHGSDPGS

Consider `c1ccc(NNc2ccccc2)cc1`, for which the Potency in [1], in experiment [2] and in experiment [3] was > 92 µM (inactive) in each case. Moreover, the caspase-3 activation in [4] was 0.504% (inactive). Further, the Potency entry in experiment [5], in [6], in experiment [7], in experiment [8], in experiment [9] and in experiment [10] was “inactive” in each case. Also, the Potency entry in [11], in experiment [12], in experiment [13], in experiment [14] and in experiment [15] was “inactive” in each case. The max response is -8.78% and -5.97% in experiment [16]; 0.997% (inactive) and 18.6% (inactive) in [17].
On to `c1ccc(Nc2ccc(Nc3ccccc3)cc2)cc1`, for which the Potency in [1], in [2] and in experiment [3] was > 92 µM (inactive) each time. For the same molecule, the caspase-3 activation in [4] was 8.77% (inactive). Moreover, the Potency result in [18], in [5], in [6], in experiment [7], in experiment [8] and in [9] was “inactive” each time. Besides, the Potency result in [10], in [11], in experiment [12], in experiment [13], in experiment [14] and in experiment [15] was “inactive” in each case. For the same molecule, the figures for the max response in experiment [16] and in [17] were -12.1% and -13.9% (inactive), respectively.
As for `C=C(C)CCl`, the Potency in experiment [1], in experiment [2] and in [3] was > 92 µM (inactive) each time. The caspase-3 activation in experiment [4] was -0.765% (inactive). The Potency result in [18], in [5], in experiment [6], in [7], in experiment [8] and in experiment [9] was “inactive” each time. In addition, the Potency entry in experiment [10], in experiment [11], in experiment [12], in experiment [13], in experiment [14] and in experiment [15] was “inactive” throughout. In addition, in [19], the Potency result was “inactive”. The max response in experiment [16] was -2.4%; in experiment [17], -2.48% (inactive).
